# Laboratory results reported in PubChem BioAssay (EPA / NIEHS).
# Some compounds were tested as several samples or in several runs, with calls that do not always agree. The source made the active and inactive calls. How the source made its calls: active means hit-call score of the fitted dose curve at least 0.9, where 1 is the maximum; inactive means score below 0.9.
# Test: BSK_4H_Eotaxin3: BioMAP Diversity Plus: 4H Assay for Eotaxin 3 Biomarker Activity (AID 2283000)
# Details: primary human endothelial cells (HUVEC); actives raise or lower the signal
# Protocol: BSK_4H is a cell-based, multiplexed-readout assay that uses umbilical vein endothelium, a human vascular primary cell, with measurements taken at 24 hours after chemical dosing in a 96-well plate.BSK_4H_Eotaxin3 is an assay component measured in the BSK_4H assay. It measures Eotaxin-3 antibody related to regulation of gene expression using ELISA technology.Data from the assay component BSK_4H_Eotaxin3 was analyzed into 1 assay endpoint. This assay endpoint, BSK_4H_Eotaxin3, was analyzed with bidirectional fitting relative to DMSO as the negative control and baseline of activity. Using a type of binding reporter, gain or loss-of-signal activity can be used to understand changes in the signaling as they relate to the gene CCL26. Furthermore, this assay endpoint can be referred to as a primary readout, because this assay has produced multiple assay endpoints where this one serves a signaling function. To generalize the intended target to other relatable targets, this assay endpoint is annotated to the cytokine intended target family, where the subfamily is chemotactic factor.
# The levels of cell surface (or secreted, indicated by the prefix "s") biomarker endpoints were measured by ELISA. Overt cytotoxicity to cells in confluent adherent cultures (all systems other than the BT system) was assessed by measuring total protein levels using sulforhodamine B (SRB) staining in parallel cultures at the time of biomarker measurements, indicated as SRB endpoints. For proliferation assays for adherent cell types, individual cell types are cultured at sub-confluence and relative cell numbers quantified by SRB staining at time points optimized for each system (48 h: 3C and CASM3C systems; 72 h: BT and HDF3CGF systems; 96 h: SAg system). SRB was performed by staining cells with 0.1% SRB after fixation with 10% TCA and reading wells at 560 nm.Viability and proliferation of PBMC (T cells) was quantified by Alamar Blue reduction for the SAg and BT systems. For PBMC viability (referred to as PBMC Cytotoxicity within the assay endpoint names), cells were plated (75,000/well in a 96-well plate) and then chemical samples added for 1 h before addition of activators, SEB and TSST-1 (20 ng/mL final concentration each). Cells were incubated for 90 h. Then, Alamar Blue (20 uL/well) (Invitrogen, Cat DAL1100) was added for 6 h, and the plates were read with a fluorescence microplate reader at 546/580 nm (excitation/emission). For PBMC proliferation, cells were plated and activated as above but incubated for only 16 h prior to addition of Alamar Blue. Plates were read after 6 h.
Structure (SMILES),AC50,outcome
C[C@@H]1C[C@@H]([C@H](O)CC2CC(=O)NC(=O)C2)C(=O)[C@@H](C)C1,9.12 µM (active),
O=C(O)C(F)(F)C(F)(F)C(F)(F)C(F)(F)C(F)(F)C(F)(F)F,,inactive
CCCCC(CC)CO[N+](=O)[O-] (stereo not given),30.4 µM (active),
COc1cc(OC)nc(NC(=O)NS(=O)(=O)c2ncccc2C(=O)N(C)C)n1,,inactive
CC(C)CCCCCCOC(=O)c1ccccc1C(=O)OCCCCCCC(C)C,,inactive
CCOP(=S)(OCC)SCCS(=O)(=O)CC,,inactive
CC(C)(C)CC(C)(C)c1ccc(O)cc1,8.11 µM (active),
C[C@]12CCC(=O)C[C@@H]1CC[C@@H]1[C@@H]2CC[C@]2(C)[C@@H](O)CC[C@@H]12,,inactive
CC(C)(c1ccccc1)c1ccc(O)c(C(C)(C)c2ccccc2)c1,9.16 µM (active),
CCC(C)(C)c1ccc(O)c(C(C)(C)CC)c1,11.1 µM (active),
C=C(C)C(=O)[O][Sn]([CH2]CCC)([CH2]CCC)[CH2]CCC,0.254 µM (active),
Oc1cccc2cccnc12,2.69 µM (active),
Oc1c(I)cc(I)cc1I,20 µM (active),
COC(=O)Cc1ccccc1,,inactive
CC(=O)OC(c1ccccc1)C(Cl)(Cl)Cl (stereo not given),,inactive
Nc1cccc2ccccc12,,inactive
COP(=S)(OC)Oc1c(Cl)cc(C)cc1Cl,5.75 µM (active),
O=C1C2(Cl)C3(Cl)C4(Cl)C(Cl)(Cl)C5(Cl)C3(Cl)C1(Cl)C5(Cl)C24Cl (stereo not given),10.4 µM (active),
ClC(Cl)=C(Cl)C(Cl)=C(Cl)Cl,36.9 µM (active),
CCOP(=S)(OCC)Oc1nc(Cl)c(Cl)cc1Cl,27.9 µM (active),

Structure (SMILES),AC50,outcome
Cn1sc(Cl)cc1=O,28.2 µM (active),
O=[N+]([O-])c1ccc(O)c([N+](=O)[O-])c1,,inactive
COC(=O)c1sccc1S(=O)(=O)NC(=O)Nc1nc(C)nc(OC)n1,,inactive
O=C(O)C(F)(F)C(F)(F)C(F)(F)C(F)(F)C(F)(F)C(F)(F)C(F)(F)C(F)(F)C(F)(F)C(F)(F)F,33.4 µM (active),inactive
O=Cc1cccc(Oc2ccccc2)c1,,inactive
O=C(OC1CCCCC1)c1ccccc1C(=O)OC1CCCCC1,12.1 µM (active),
Oc1ccc(-c2ccccc2)cc1,,inactive
CC(=O)[O][Hg][c]1ccccc1,1.78 µM (active),
Cc1ccccc1N,,inactive
CN(C)N=O,,inactive
CCSC(C)CC1CC(=O)C(C(CC)=NOC/C=C/Cl)=C(O)C1 (stereo not given),,inactive
ClC1=C(Cl)[C@]2(Cl)[C@H]3[C@H]([C@H]4C=C[C@H]3C4)[C@@]1(Cl)C2(Cl)Cl,20 µM (active),
O=S(=O)(c1ccc(Cl)cc1)c1ccc(Cl)cc1,,inactive
O=C(O)CCC(F)(C(F)(F)F)C(F)(F)F,,inactive
O=C(O)C(Cl)(Cl)Cl,,inactive
C=CC(=O)OCCCCCC(C)C,,inactive
O=[N+]([O-])c1ccc2c3c(cccc13)CC2,,inactive
O=C(Nc1ccc2[nH]ccc2c1)c1cc2cc(F)ccc2n1Cc1cccc(F)c1,11.1 µM (active),
ClC1(Cl)C2(Cl)C3(Cl)C4(Cl)C(Cl)(Cl)C5(Cl)C3(Cl)C1(Cl)C5(Cl)C24Cl (stereo not given),,inactive
